Tested on: VDR:RXRa (NR concentration 270 nM, RXRa partner concentration 90 nM)
Assay: PBM binding z-score (relative to random genomic background probes); higher = stronger binding; sequences stand for … in GC…GCGATTGACAGCGTAGAATGAAGG
Method: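 Protein-binding microarray (Agilent 4x180K custom design, double-stranded 60-nt probes: 5' GC cap, 34-nt variable region, 24-nt constant primer region; full probe sequence given). Purified or IVT nuclear receptor:RXRα heterodimers (3:1 NR:RXRα, mostly 270:90 nM) or homodimers were incubated for 1 h in PBS with 2% milk and no ligand, then detected with Alexa488 antibodies. Fluorescence from o1-orientation probes (~5 replicates averaged) was converted to z-scores against 500 random hg19 background probes. Variable regions are seed direct-repeat (DR0–DR5) sites, all their single-nucleotide variants and half-site ablations.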

Sequence | PBM binding z-score
AGAATGAGCTTATTAAGATCAGGGAATTGCGGTC | -0.43
CCGACTGGGGCATAAGGTTACCTTAAGCCAGCCC | 0.0606
CTACCAAAGTGAACAAGGTCGTTGATTACTATTC | 3.07
CCCAGTTGGTCAGGAGGTCACACACCGGATATGA | 3.96
CCTTGCAGGCCAATCTGGGTCACTCAAGGCTTGA | 0.663
CAAACTAGGTCACGAAAGGTCAAAGTCGAATGAC | 6.91
CTCGAAAGGTCGTGCTCAGGCGAGTATACCAAAC | 2.96
CCGACTGGGGCATAAGGTTAACATAAGCCAGCCC | 0.684
TAGCCTAGGTCAGATCGGGCCAGTGTACGCTATA | 0.494
CATACAGGGTCAGCTAGACCAGAGTAGGGACGGC | 2.52
GCTGCTAGGTCAACCGATGGTCAGCTAAAGCTCG | 1.54
AGAATGAGGTTATTAAGATCCGGGAATTGCGGTC | 1.08
ACTAGCAGGCCAAGTTTGGGTCACTCTAACAAAG | 0.395
ACTATTAGTTGACTTACGGCAACCGATACGACGC | 0.0942
CAAACTAGGTCAAGGTCAAAGTTGGTTTGTGCCA | 5.16
ATCGAAAAGTCGACGAGGTGAGTATACACCGTTT | 0.461
TCTGCTAGGTCAGTTGTTCAGCTAACGAGCTGCC | -0.272
CCAGACAGTTGAAAGGTAACTCAGTCTGGTACGC | 0.591
CTACCAAGGTGAACAAGGTCGTTAATTACTATTC | 6.04
GGAACGAGGGCAGTCGAGTTGATAGCATGGCGAT | 1.22

Sequence | PBM binding z-score
GCTAGCAGGCCATTTGGGTAACTCAATGACGGGC | -0.713
TAACCTAGGTCATTCAGGGGCCAGTATAGAAAGC | 4.03
CATACTGGGTCAGCTAGGCCAGAGTAGGGACGGC | 1.19
ATCTCTAGGTAACCAAGTTCAGTGGATGCCGAAC | 4.04
CCTAGTTGGTCAAGTTCACACACGCTATAGGTAC | 3.96
ATCTCTAGGTAACCAAGTTCAGTGAGTGCCGAAC | 4.27
ATATGTAGGTTATCGGCTCATTCAGTTTGCGCAT | 0.802
ACTAGCAGGCCAAGGGTCACTCAAGATTAGTCCG | 2.61
TCTTGTAGATCAGCAGGTTAAGTAAGCTGGCCAA | 0.413
ATATGTGGGTTACATCCGGGTCATTCAGGCTATG | 4.41
GCTCGCAGGACAAGGTCAGAGCTTTGTCCGTAGA | 0.842
TCTAGTTGGTAACGGAGGTCACACACGACGGGTA | 3.8
TATGCTAGGTCAACGATGGTCAGCTAATCTGCTA | 1.79
TCATTTAGGTAAACAGGTGAAAGTCCGTAAGTTA | 1.26
CCTAGCAGGCTAATCTGGGTCACTCAAGGCTTGA | 0.385
GCTGCTAGGTCAGGTTGGTCAGCAAACGGGTACG | 0.616
ATCGAAAGGTCGAAGCTGAGTATACCCACCCGAA | 2.47
TCTAGTTGATCAAAGGTCACACACTCGAAATGCG | 5.05
CTCTAAAGGTCGGTTGAGGTGAGTATACGGATAA | 2.42
CAAACTTGGTCAAGAGGTCAAAGTCCGCTTCCCG | 5.4

Reference: the supplement of paper PMC6555819
